The values below come from PubChem BioAssay (NCI).

Some test systems named below: SK-MEL-2 melanoma; EKVX NSCLC; SN12C renal; UO-31 renal; TK-10 renal; ACHN renal; CAKI-1 renal; A498 renal; CCRF-CEM leukemia; MOLT-4 leukemia; SR leukemia; RPMI-8226 leukemia; OVCAR-8 ovarian; OVCAR-5 ovarian; OVCAR-4 ovarian; SK-OV-3 ovarian; IGROV1 ovarian; OVCAR-3 ovarian; HS 578T breast; NCI/ADR-RES ovarian.
What all share (test): NCI-60 one-dose screen, 48 h (100 = growth as untreated, 0 = no growth, -100 = all killed)
Conditions in all cases: 10 µM unless noted

The structures appear in SMILES notation. The panel holds about 83,000 compounds, 20% with a hit somewhere; the sample as a whole holds those more often.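 Each cell line was grown in a 96-well plate and treated with one concentration of compound for 48 hours. Values below 10 were considered active.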 Values without a mark were called inactive. Active and inactive are the calls of the source.

Regarding `O=C(Nc1ccc(Br)cc1)Nc1cccc(Br)c1`, the growth in the assay on SK-MEL-2 melanoma was 26%; in the assay with EKVX NSCLC it was 41%; in the assay on SN12C renal, 32.5%; in the assay with UO-31 renal, 34.9%; with TK-10 renal it was 29.2%; with ACHN renal, 14.9%. The growth was 50.3% in the assay on CAKI-1 renal; 21.4% in the assay with A498 renal; 15.6% in the assay on CCRF-CEM leukemia; 1.92% (active) in the assay on MOLT-4 leukemia; 38% in the assay on SR leukemia; 8.97% (active) in the assay on RPMI-8226 leukemia. Besides, the growth is 48.8% in the assay on OVCAR-8 ovarian; 76.8% with OVCAR-5 ovarian; 28.8% in the assay with OVCAR-4 ovarian; 75.2% with SK-OV-3 ovarian; 25.5% in the assay on IGROV1 ovarian; 16.2% in the assay with OVCAR-3 ovarian. Also, the growth with HS 578T breast was 76%; with NCI/ADR-RES ovarian, 46.4%.
`COc1ccc(/C(C)=N/NC(=O)CSc2nc3ccccc3c(=O)n2CCc2ccc(S(N)(=O)=O)cc2)cc1`: the growth was 6.04% (active) with SK-MEL-2 melanoma; 87.3% with EKVX NSCLC; 27.7% in the assay with SN12C renal; 32.4% with UO-31 renal; -39.8% (active) in the assay with TK-10 renal; 34.7% in the assay with ACHN renal. The growth with CAKI-1 renal is 28.9%; in the assay on A498 renal it was 5.05% (active); in the assay on CCRF-CEM leukemia, 33.9%; in the assay with MOLT-4 leukemia, 43%; in the assay on SR leukemia it was 40.2%; with RPMI-8226 leukemia it was 5.61% (active). Moreover, the growth with OVCAR-8 ovarian is -12.9% (active); in the assay with OVCAR-5 ovarian, 55%; with OVCAR-4 ovarian, -54.1% (active); in the assay on SK-OV-3 ovarian, -31.8% (active); in the assay with IGROV1 ovarian, 19.1%; in the assay on OVCAR-3 ovarian, 16.6%. In addition, the results for the growth in the assay on HS 578T breast and in the assay on NCI/ADR-RES ovarian were 29.5% and 79.4%, respectively.
For `COc1ccccc1CNCCCN1C(=O)c2ccc3c4c(ccc(c24)C1=O)C(=O)N(CCCNCCCN)C3=O`, the growth in the assay with SK-MEL-2 melanoma is -47.3% (active); in the assay with EKVX NSCLC it was 34.7%; in the assay on SN12C renal it was -56.8% (active); with UO-31 renal it was 23.3%; in the assay with TK-10 renal, 33.3%; in the assay with ACHN renal, 9.16% (active). Also, the growth in the assay with CAKI-1 renal is 31.9%; in the assay on A498 renal, 14.9%; with CCRF-CEM leukemia it was 7.88% (active); in the assay with MOLT-4 leukemia, -24.5% (active); in the assay on SR leukemia, 10%; in the assay on RPMI-8226 leukemia, 17.5%. Also, the growth in the assay on OVCAR-8 ovarian was -24.4% (active); in the assay on OVCAR-5 ovarian it was 37.9%; in the assay with OVCAR-4 ovarian, -99.3% (active); in the assay on SK-OV-3 ovarian, 34.7%; in the assay with IGROV1 ovarian, -2.92% (active); in the assay with OVCAR-3 ovarian, -19.3% (active). The results for the growth in the assay with HS 578T breast and in the assay with NCI/ADR-RES ovarian were 30.7% and 33.7%, respectively.
With `CC(C)N(C(=S)SSC(=S)N(C(C)C)C(C)C)C(C)C`, the growth in the assay with SK-MEL-2 melanoma was 109%; in the assay with EKVX NSCLC, 110%; in the assay with SN12C renal, 101%; with UO-31 renal it was 80.3%; with TK-10 renal it was 100%; in the assay on ACHN renal it was 98.2%. The growth in the assay with CAKI-1 renal was 85.8%; with A498 renal it was 97.8%; in the assay on CCRF-CEM leukemia it was 87.5%; in the assay with MOLT-4 leukemia, 105%; in the assay on SR leukemia it was 105%; in the assay on RPMI-8226 leukemia, 87.2%. Also, the growth in the assay on OVCAR-8 ovarian was 111%; in the assay with OVCAR-5 ovarian it was 107%; in the assay on OVCAR-4 ovarian, 78.7%; with SK-OV-3 ovarian, 112%; in the assay with IGROV1 ovarian, 92.2%; with OVCAR-3 ovarian, 108%. The results for the growth in the assay with HS 578T breast and with NCI/ADR-RES ovarian were 106% and 104%, respectively.
Take `COc1ccc(C(=O)O)cc1.[Ag]`: the growth with SK-MEL-2 melanoma is 94.6%; in the assay with EKVX NSCLC, 108%; in the assay on SN12C renal, 103%; in the assay on UO-31 renal, 91.2%; with TK-10 renal it was 106%; in the assay with ACHN renal, 103%. For the same molecule, the growth is 87.2% in the assay with CAKI-1 renal; 96.5% in the assay on A498 renal; 25.4% with CCRF-CEM leukemia; -52.5% (active) with MOLT-4 leukemia; 60.1% in the assay with SR leukemia; 103% in the assay with RPMI-8226 leukemia. Further, the growth was 105% in the assay with OVCAR-8 ovarian; 104% with OVCAR-5 ovarian; 117% in the assay on OVCAR-4 ovarian; 114% in the assay on SK-OV-3 ovarian; 110% in the assay on IGROV1 ovarian; 99.7% in the assay with OVCAR-3 ovarian. Also, the results for the growth in the assay on HS 578T breast and in the assay with NCI/ADR-RES ovarian were 96.1% and 99.5%, respectively.
As to `CC(=O)Cc1ccccn1`, the growth is 102% in the assay on SK-MEL-2 melanoma; 97.7% in the assay with EKVX NSCLC; 111% in the assay with SN12C renal; 88.5% in the assay with UO-31 renal; 109% with TK-10 renal; 99.5% in the assay on ACHN renal. The growth was 88% in the assay on CAKI-1 renal; 107% in the assay with A498 renal; 99.5% in the assay with CCRF-CEM leukemia; 102% with MOLT-4 leukemia; 108% in the assay with SR leukemia; 103% with RPMI-8226 leukemia. For the same molecule, the growth in the assay on OVCAR-8 ovarian is 110%; in the assay with OVCAR-5 ovarian, 110%; in the assay with OVCAR-4 ovarian, 106%; in the assay on SK-OV-3 ovarian it was 119%; in the assay on IGROV1 ovarian it was 107%; with OVCAR-3 ovarian, 105%. For the same molecule, the growth with HS 578T breast was 107%; with NCI/ADR-RES ovarian, 108%.
Turning to `CC(=O)c1ccc(N2C(=O)c3ccc(Oc4ccccc4)cc3C2=O)cc1`, the growth is 110% in the assay with SK-MEL-2 melanoma; 94.1% with EKVX NSCLC; 98.4% in the assay on SN12C renal; 92.5% in the assay with UO-31 renal; 105% in the assay on TK-10 renal; 107% in the assay with ACHN renal. In addition, the growth with CAKI-1 renal was 101%; in the assay with A498 renal, 91.5%; in the assay with CCRF-CEM leukemia, 134%; with MOLT-4 leukemia it was 115%; with SR leukemia, 119%; with RPMI-8226 leukemia, 101%. In addition, the growth was 114% in the assay on OVCAR-8 ovarian; 103% with OVCAR-5 ovarian; 108% with OVCAR-4 ovarian; 108% in the assay with SK-OV-3 ovarian; 108% in the assay on IGROV1 ovarian; 107% with OVCAR-3 ovarian. Moreover, the figures for the growth with HS 578T breast and in the assay with NCI/ADR-RES ovarian were 115% and 105%, respectively.
`CC1(C)CN(CCNc2nccc(-c3c(-c4cccc(O)c4)nc4sccn34)n2)S(=O)(=O)N1`: the growth is 24.1% in the assay with SK-MEL-2 melanoma; 108% in the assay with EKVX NSCLC; 57.6% in the assay on SN12C renal; 60.5% with UO-31 renal; 119% in the assay on TK-10 renal; 39.4% in the assay on ACHN renal. For the same molecule, the growth was 32.5% in the assay with CAKI-1 renal; 81.7% in the assay with A498 renal; 49.6% in the assay on CCRF-CEM leukemia; 71.8% in the assay on MOLT-4 leukemia; 17.5% in the assay on SR leukemia; 96.1% with RPMI-8226 leukemia. Also, the growth in the assay on OVCAR-8 ovarian is 103%; in the assay with OVCAR-5 ovarian, 94.1%; with OVCAR-4 ovarian, 70.9%; in the assay on SK-OV-3 ovarian, 44.7%; with IGROV1 ovarian, 38.5%; with OVCAR-3 ovarian it was 77.5%. Further, the growth is 71.6% in the assay on HS 578T breast and 111% in the assay on NCI/ADR-RES ovarian.
